According to PubChem BioAssay:

Each compound was assayed against PEG-3 (UniProt Q6IN02) (assay: Peg3 promoter luciferase inhibitors, potency, dose response, cell-based, HeLa, CREF/GAPDH counter-screen panel (AID 624167)). Conditions: CREF/GAPDH counter-screens; HeLa PEG-Prom luciferase reporter, overnight, run 1, dose range 1, at 100 µM (top of the series) unless noted.
PEG-3, sequence (Q6IN02 whole entry, looked up): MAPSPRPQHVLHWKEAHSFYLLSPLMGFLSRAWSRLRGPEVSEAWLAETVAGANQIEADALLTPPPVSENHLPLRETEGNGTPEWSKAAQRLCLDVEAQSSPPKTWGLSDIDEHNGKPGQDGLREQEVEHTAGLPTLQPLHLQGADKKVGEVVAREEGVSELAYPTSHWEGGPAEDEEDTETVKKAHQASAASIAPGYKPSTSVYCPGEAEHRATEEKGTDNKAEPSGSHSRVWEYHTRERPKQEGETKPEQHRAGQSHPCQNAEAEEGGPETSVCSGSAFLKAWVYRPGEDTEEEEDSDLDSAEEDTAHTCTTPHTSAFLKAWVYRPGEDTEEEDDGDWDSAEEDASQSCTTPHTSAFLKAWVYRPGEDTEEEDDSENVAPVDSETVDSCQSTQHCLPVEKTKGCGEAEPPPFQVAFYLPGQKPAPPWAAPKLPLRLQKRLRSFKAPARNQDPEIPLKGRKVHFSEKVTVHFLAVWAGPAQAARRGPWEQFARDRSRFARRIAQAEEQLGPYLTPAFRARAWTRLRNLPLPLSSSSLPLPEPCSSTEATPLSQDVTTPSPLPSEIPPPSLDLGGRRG

Row | Structure (SMILES) | inhibition
1 | CC(=O)c1sc2c(c1OC(=O)c1ccc(Cl)cc1Cl)c(=O)n(-c1ccccc1)c(=S)n2-c1ccccc1 | 82.6%
2 | CCN1C=CC(=C2C(=O)c3ccccc3C2=O)C=C1 | 96.8%
3 | Cc1ccc(C(=O)Nc2nc3ccccc3[nH]2)cc1 | 89.8%
4 | O=C(Nc1nc2cc3c(cc2s1)OCCO3)C1=COCCO1 | 99.1%
5 | CN(C)c1ccc(NC(=S)c2ccccn2)cc1 | 93.1%
6 | Cc1ccc(-c2nc(-c3ccccn3)no2)cc1Cl | 102%
7 | Cc1c([N+](=O)[O-])cc(N2C(=O)C=CC2=O)cc1[N+](=O)[O-] | 102%
8 | COc1cc(Nc2c3ccccc3nc3ccccc23)cc(OC)c1OC | 102%
9 | S=C(NN=C(c1ccccc1)c1ccccn1)N(Cc1ccccn1)Cc1ccccn1 | 102%
10 | Cc1cccc(OCC(=O)NCC(=O)N/N=C/c2cc(Br)cc(Br)c2O)c1 | 75%
11 | O=C(O)c1ccc(CN2C(=O)c3cccc4c([N+](=O)[O-])ccc(c34)C2=O)cc1 | 99%
12 | CN[C@H]1C[C@H]2c3[nH]c4ccc(-c5ccc(OC)cc5)cc4c3CCN2C(=O)[C@H]1[C@H](C)O | 102%
13 | CCc1ccn2cc(-c3ccc4c(c3)OCO4)nc2c1 | 96%
14 | CN(C)c1ccc(/C=C/c2nc3ccccc3s2)cc1 | 94.8%
15 | CN(C)c1ccc(C=c2c3ccccc3n3c2cc(-c2ccccc2)[n+]3C)cc1 | 98.9%
16 | Brc1ccc(N=Nc2ccc3ccccc3n2)cc1 | 93.5%
17 | CS(=O)(=O)c1ccc(-c2sc3ccccc3c2C#CCCO)cc1 | 96%
18 | CCCCC(=O)NC(c1ccccc1)c1ccc2cccnc2c1O (stereo not given) | 90.4%
19 | O=C(N/N=C/c1c(O)ccc2ccccc12)c1ccc(CO)nc1 | 51.6%
20 | Cc1cc(N2CCN(C)CC2)ccc1NC(=O)c1c2c(nc3ccccc13)CCN(Cc1ccccc1)C2 | 101%
21 | CN(C)c1ccc(/C=C(\C#N)c2ccccn2)cc1 | 81.8%

What follows are compounds tested against PEG-3 (UniProt Q6IN02) in the same assay as above. Conditions: CREF/GAPDH counter-screens; HeLa PEG-Prom luciferase reporter, overnight, run 2, dose range 1, at 100 µM (top of the series) unless noted.

Row | Structure (SMILES) | inhibition
22 | O=C(Nc1ncc([N+](=O)[O-])s1)c1ccc2c(c1)OCO2 | 89.6%
23 | Cc1oc(-c2ccc3c(c2)OCCO3)cc1C(=O)O | 99.2%
24 | COc1cc(/C=C2\SC(=Nc3ccccc3OC)NC2=O)ccc1O | 89.3% [run 2, dose range 1, at 25 µM]
25 | COC(CNC(=O)c1ccc2c3c(onc13)-c1ccccc1C2=O)OC | 102%
26 | O=C(Nc1nc2cc3c(cc2s1)OCO3)C1=COCCO1 | 94%
27 | O=C(Nc1ccccc1C(=O)Nc1nnc(C(F)(F)F)s1)c1ccccc1 | 88.8%
28 | Cc1cc(C(=O)CN2C(=O)c3ccccc3S2(=O)=O)c(C)n1-c1ccccc1 | 98%
29 | CN=c1scc(-c2cccs2)n1/N=C/c1ccccc1O | 102%
30 | COCCCNC(=O)c1ccc(Cn2c(=O)c3ccccc3n(Cc3ccccc3C#N)c2=O)cc1 | 64%
31 | Cc1cc(Br)ccc1NC(=O)CNC(=O)Cn1ncc(Cl)c(Cl)c1=O | 94.5%
32 | O=C(NC(=O)c1ccccc1)Nc1ccccn1 | 94%
33 | COc1ccc2c(c1)sc1nc(-c3ccccc3)cn12 | 97.3%
34 | N=c1n(CC(=O)c2ccc([N+](=O)[O-])cc2)c2ccccc2n1Cc1ccc(Cl)cc1 | 101%
35 | O=C(O)c1cccc(COc2ccc(CO)cc2Cl)c1 | 102%
36 | O=C(Nc1nc2ccccc2[nH]1)c1ccccc1F | 98.3%
37 | Cc1ccc(C(C[N+](=O)[O-])Sc2ccc(N)cc2)cc1 (stereo not given) | 101%
38 | COc1ccc(C(=O)NNC(=O)c2ccccn2)cc1 | 95.9%
39 | NC(Cc1ccc(F)cc1)c1csc(Nc2cc(Oc3ccccc3)ncn2)n1 (stereo not given) | 101%
40 | Cc1nc(C)c(C(=O)N/N=C/c2cc(Br)ccc2O)s1 | 101%
41 | CC(=O)c1sc2c(c1OC(=O)c1ccc(Cl)cc1Cl)c(=O)n(-c1ccccc1)c(=S)n2-c1ccccc1 | 96.3%
42 | CCN1C=CC(=C2C(=O)c3ccccc3C2=O)C=C1 | 98.3%
43 | Cc1ccc(C(=O)Nc2nc3ccccc3[nH]2)cc1 | 88.1%
44 | O=C(Nc1nc2cc3c(cc2s1)OCCO3)C1=COCCO1 | 98%
45 | CN(C)c1ccc(NC(=S)c2ccccn2)cc1 | 85.4%
46 | Cc1ccc(-c2nc(-c3ccccn3)no2)cc1Cl | 95.2%
47 | Cc1c([N+](=O)[O-])cc(N2C(=O)C=CC2=O)cc1[N+](=O)[O-] | 102%
48 | COc1cc(Nc2c3ccccc3nc3ccccc23)cc(OC)c1OC | 102%
49 | S=C(NN=C(c1ccccc1)c1ccccn1)N(Cc1ccccn1)Cc1ccccn1 | 102%
50 | Cc1cccc(OCC(=O)NCC(=O)N/N=C/c2cc(Br)cc(Br)c2O)c1 | 86.2%
